A selection: hits, their analogues and other compounds. The true share with any hit is near 1.1%.
BRCA1 expr act = BRCA1 expression activation. 1.1% of 380,000 active. Potency, µM (top dose mostly 46.1 µM), inactives show top-dose activation, most hits filed as activators. MCF7-BRCA1-FFLuc reporter, luminescence, 48 h; response scale: scaled: vehicle 0%, 10 µM genistein 100%; note: potency is the fitted concentration of half-maximal effect; nearly all actives have a fitted effect of over 80% in size
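Luminescence from a BRCA1-driven firefly luciferase in MCF7 cells was the read-out, taken 15 min after substrate addition following 48 h compound exposure at 37 °C. Data were normalized to a 10 microM genistein control and DMSO vehicle.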
PTHR1 agonist = agonists of human PTHR1 parathyroid hormone receptor | HEK293 GP2 PTHR1 cells, GloSensor cAMP luminescence, 1 h | Potency, µM (top dose mostly 115 µM), inactives show top-dose activation, hits mostly activators | 0.075% of 410,000 active | Q03431; note: potency is the fitted concentration of half-maximal effect; nearly all actives have a fitted effect of over 55% in size
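HEK-293-derived GP2 cells expressing PTHR1 and a GloSensor cAMP reporter, 3,000/well, plated overnight, given luciferin plus IBMX (each 0.5 mM as added) for 1 h at 37 °C, then compound for 1 h at 37 °C. Luminescence was read after 15 min at room temperature.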
LDHA block = blocks human lactate dehydrogenase A; P00338; purified LDHA, NADH/diaphorase-resazurin fluorescence; hits give low values; activity change, % (values are at about 110 or 230 µM); 0.15% of 480,000 active; AID 1347041; in the data active = activity change below about -30%; inconclusive = mostly about -25% to -30%;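 note: plate controls were DMSO wells for no effect and wells without enzyme for full effect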
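Human LDH5 (2 nM) was incubated with 0.06 mM NADH and 0.2 mM pyruvate for 5 min at room temperature in Tris pH 7.4. Remaining NADH was coupled through diaphorase/resazurin, and resorufin fluorescence was read at 0 and 20 min.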
RGS4 inhibitor = blocks human RGS4-accelerated GTP hydrolysis | P49798 | Transcreener GDP fluorescence polarization, RGS4-accelerated GTP hydrolysis | Potency, µM (highest dose often 114 µM), for the others: at the top dose activity change, negative = inhibition, actives largely listed as inhibitors | 0.039% of 390,000 active | AID 504845; note: potency is the fitted concentration of half-maximal effect; % is set by controls: 0 for no effect and ±100 for the full control effect; nearly all actives have a fitted effect of over 75% in size
Target sequence (P49798 whole entry, looked up): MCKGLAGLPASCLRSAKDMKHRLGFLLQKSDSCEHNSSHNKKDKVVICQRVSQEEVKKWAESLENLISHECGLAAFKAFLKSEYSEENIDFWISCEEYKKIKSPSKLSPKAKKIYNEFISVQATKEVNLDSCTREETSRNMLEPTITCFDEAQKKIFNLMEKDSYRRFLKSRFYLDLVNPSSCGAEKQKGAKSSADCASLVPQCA
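MLSMR compounds (23 nl, pin-transferred) preincubated 10 min at room temperature with a 500nM (2x) first reagent, then RGS4 at 900nM (2x) plus Transcreener GDP mix added; fluorescence polarization (620/688 nm) read before and after 90 min at 30 °C.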
p53 reactivator = mutant p53 re-activation in reporter cells; H1299 p53-A138V BP100-luciferase reporter, luminescence, 24 h; Potency, µM (series often up to 92.2 µM), for inactives: at the highest dose activity change, positive = activation, usual class: activators; 0.063% of 320,000 active; AID 504706; note: potency is the fitted concentration of half-maximal effect; % of control where 0% means no effect; nearly all actives have a fitted effect of over 45% in size
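p53-null H1299 cells stably carrying temperature-sensitive p53-A138V and a BP100-luciferase reporter were pinned with compounds (4-point, 1:5 series) and held 24 hrs at 37 deg C. Luminescence was read 10 min after detection reagent.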
* hit, by the source's call; ! = not active in a repeat; [ ] = dose if it differs, or a comment. Unless noted, calls come from the whole dose curve; as a rule, active = well fitted curve in the direction sought with a large enough effect; inconclusive = small, poorly fitted or top-dose-only effect, or another doubt; inactive = no such curve, though single readings can be large; an effect the other way counts as inactive or inconclusive.

What do the screens show for `Cc1ccc(-c2cnc(CCC(=O)N3CCN(CC(=O)Nc4cccc(F)c4)CC3)o2)cc1`?
LDHA block: -19

Results for Cn1c(O)c(C2=Nc3ccccc3SC(c3ccc(O)cc3)C2)c(=O)[nH]c1=O (configuration not stated) ?
LDHA block: 8

Results for Cc1cc(NC(=O)c2cccc(Cl)c2)n[nH]1 ?
BRCA1 expr act: 4µM*; PTHR1 agonist: -18%; LDHA block: -2; RGS4 inhibitor: 16%; p53 reactivator: inconclusive

Results for Oc1ccc(/C=N/N2CCN(c3ccccn3)CC2)cc1 ?
BRCA1 expr act: 64%; PTHR1 agonist: -11%; LDHA block: 2; RGS4 inhibitor: 5%; p53 reactivator: 8%

What do the screens show for `Cc1nc2cc3ccccc3cc2c(=O)[nH]1`?
BRCA1 expr act: 11µM*; PTHR1 agonist: inactive; LDHA block: 16; RGS4 inhibitor: 4%; p53 reactivator: inconclusive

What do the screens show for `O=C(c1ccccc1)c1ccc2c(c1)OCCOCCOCCO2`?
BRCA1 expr act: 40%; PTHR1 agonist: -4%; LDHA block: -11; RGS4 inhibitor: 29%; p53 reactivator: 7%

Results for Cc1cccc(C)c1Nc1n[nH]c(=S)s1 ?
BRCA1 expr act: 1%; PTHR1 agonist: inactive; LDHA block: -2

How did CCC(C)c1ccc(NC(=O)C2CC3CCC2C3)cc1 (configuration not stated) do in these assays?
BRCA1 expr act: 7.1µM*; PTHR1 agonist: -10%; LDHA block: -4; RGS4 inhibitor: 5%

What do the screens show for `CN(Cc1nccn1C)C(=O)c1ccc2nc(Cc3ccccc3F)oc2c1`?
BRCA1 expr act: 13µM*; PTHR1 agonist: -1%; LDHA block: -4; RGS4 inhibitor: -12%; p53 reactivator: 16%

How did CC(=O)O/N=C(\N)c1ccc(-c2csnn2)cc1 do in these assays?
BRCA1 expr act: 11µM*; PTHR1 agonist: -15%; LDHA block: -1; RGS4 inhibitor: 8%; p53 reactivator: 14%

Results for COc1cc(CNc2ccc3c(c2)ncn3C(C)C)cc(OC)c1OC ?
PTHR1 agonist: inactive; LDHA block: 22; RGS4 inhibitor: 13%

How did NNC(=O)c1ccc([N+](=O)[O-])cc1 do in these assays?
LDHA block: -2

Results for N#Cc1nc(COc2ccc(Cl)cc2)oc1NCc1ccco1 ?
LDHA block: 14

How did O=C(NCCN1CCOCC1)c1noc2c1CCc1ccccc1-2 do in these assays?
BRCA1 expr act: 7.9µM*; PTHR1 agonist: -31%[57.5 µM]; LDHA block: 1; RGS4 inhibitor: 20%; p53 reactivator: inconclusive

How did Cc1cc2cc(NS(=O)(=O)c3ccc(F)c(F)c3F)ccc2[nH]1 do in these assays?
LDHA block: 8

Results for COCc1cccc(C(=O)NCCC(C)C)c1 ?
LDHA block: -2

Results for C/C(=N/OC(=O)C1CC1)c1cc(-c2ccc(Cl)cc2)no1 ?
BRCA1 expr act: 4µM*; PTHR1 agonist: -8%; LDHA block: -4; RGS4 inhibitor: 7%; p53 reactivator: 13%

How did CCCC(=O)Nc1ccc(-c2nc(NC(C)(C)C)sc2C)cc1 do in these assays?
LDHA block: 7

How did CCOc1ccccc1CN1CCN(S(=O)(=O)CC)CC1 do in these assays?
BRCA1 expr act: -9%; PTHR1 agonist: -8%[57.5 µM]; LDHA block: inconclusive; RGS4 inhibitor: 13%; p53 reactivator: -1%

How did COc1ccc(OC)c(C2C(C(=O)c3ccco3)=C(O)C(=O)N2c2nc3ccc(F)cc3s2)c1 (configuration not stated) do in these assays?
LDHA block: -2

How did CCCn1cnc2cc(NCc3cccc(OC)c3)ccc21 do in these assays?
BRCA1 expr act: 5µM*; PTHR1 agonist: inactive; LDHA block: 17; RGS4 inhibitor: -32%; p53 reactivator: 5%

How did COCc1cn(-c2nc3ccccc3s2)nn1 do in these assays?
BRCA1 expr act: 11µM*; PTHR1 agonist: inactive; LDHA block: -3

Results for O=c1n(Cc2ccccc2Cl)nc2n1-c1ccccc1SC2 ?
BRCA1 expr act: 11µM*; PTHR1 agonist: -39%; LDHA block: -2; RGS4 inhibitor: -22%; p53 reactivator: 4%

How did CC(=O)Nc1ccc2c(c1)nc(CCNC(=O)c1ccccc1)n2C do in these assays?
BRCA1 expr act: 3%; PTHR1 agonist: inactive; LDHA block: -5; RGS4 inhibitor: 14%; p53 reactivator: -3%

How did Cc1oc2cc(OC(=O)c3ccc4c(c3)OCO4)ccc2c(=O)c1-c1ccccc1 do in these assays?
LDHA block: -30*

How did O=C(OCc1ccccc1)c1ccc2c(c1)-c1ccccc1C2=O do in these assays?
BRCA1 expr act: 8.9µM*; PTHR1 agonist: -2%[57.5 µM]; LDHA block: -6; RGS4 inhibitor: 17%; p53 reactivator: inconclusive

How did c1ccc2c(c1)CCN(c1ncnc3nc[nH]c13)C2 do in these assays?
BRCA1 expr act: 3.5µM*!; PTHR1 agonist: -13%; LDHA block: 2; RGS4 inhibitor: -24%; p53 reactivator: -4%

Results for O=C(NCCCc1ccccc1)c1ccccc1 ?
BRCA1 expr act: 10µM*; PTHR1 agonist: -4%; LDHA block: -6; RGS4 inhibitor: -8%; p53 reactivator: inconclusive

Results for NC(=O)CNS(=O)(=O)/C=C/c1ccc(Cl)cc1 ?
LDHA block: 5

How did CCn1nc(C(=O)Nc2ccc3c(c2)CCC3)c2ccccc2c1=O do in these assays?
LDHA block: 2

Results for O=S1(=O)C=C(Sc2nn(-c3ccccc3)c(=S)s2)c2ccccc21 ?
LDHA block: 13

What do the screens show for `COc1ccc(S(=O)(=O)N(CC(=O)N2CCC(C(N)=O)CC2)c2ccccc2)cc1OC`?
LDHA block: 3

How did O=C(Nc1nc(-c2ccc(Cl)cc2)cs1)C1=COCCO1 do in these assays?
BRCA1 expr act: 94%; PTHR1 agonist: -30%; LDHA block: -8; RGS4 inhibitor: -2%; p53 reactivator: 17%

Results for COc1ccc(Cc2nc3ccc(C(=O)NC(C)C)cc3o2)cc1 ?
BRCA1 expr act: 87%; PTHR1 agonist: -56%; LDHA block: 0; RGS4 inhibitor: -4%

Screening results (PubChem)
